WRN helicase inh: qHTS for Inhibitors of WRN Helicase; Bifunctional 3'-5' exonuclease/ATP-dependent helicase WRN (Homo sapiens), Q14191; WRN helicase unwinding, fluorescent forked duplex, kinetic; Potency, µM (titrated, usually from 114 µM), for inactives: at the top dose activity change, negative = inhibition, most hits filed as inhibitors; hit rate 0.46% among 360,000; AID 651768, 2012; further: potency means the concentration at half of the fitted maximal effect; on the % scale 0 is the no-effect control and ±100 the full control effect; nearly all actives have a fitted effect of over 55% in size
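WRN at 20 nM final was preincubated with compound for 15 min at room temperature; reaction started with 100 nM forked duplex oligonucleotide carrying fluorophore and quencher plus 2 mM ATP (final). Unwinding followed kinetically by red fluorescence (ex 525/em 598 nm).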
POLI inh: qHTS for Inhibitors of Polymerase Iota; DNA polymerase iota (Homo sapiens), Q9UNA4; Pol iota fluorescent replication assay, 10 min; Potency, µM (series often up to 115 µM), for the others: top-dose activity, negative = inhibition, hits mostly inhibitors; hit rate 1% among 390,000; AID 588590, 2011; further: potency means the concentration at half of the fitted maximal effect
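Fluorescent replication assay read twice, at 0 min and 10 min after adding 50 nM (final) substrate. Enzyme (10 nM) and compounds were first incubated 15 min at room temperature; enzyme-free buffer wells were negative controls.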
POLB inh: qHTS Assay for Inhibitors of DNA Polymerase Beta. hit rate 1.3% among 340,000. Pol beta primer extension/strand displacement, fluorescence kinetic. P06746. Potency, µM (highest dose often 114 µM), for the others: at the top dose activity change, negative = inhibition, most hits filed as inhibitors; further: potency means the concentration at half of the fitted maximal effect; on the % scale 0 is the no-effect control and ±100 the full control effect
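Human Pol beta at 10 nM; strand-displacement substrate 50 nM final. Compound exposure 15 min at room temperature before start, reaction 10 min at room temperature.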
Pol kappa inh: qHTS for Inhibitors of Polymerase Kappa | DNA polymerase kappa (Homo sapiens), Q9UBT6 | purified Pol kappa, fluorescent DNA synthesis assay, 10 min | Potency, µM (doses to about 107 µM), for inactives: at the highest dose activity, negative = inhibition, actives largely listed as inhibitors | hit rate 0.53% among 400,000 | AID 588579, 2011; further: potency means the concentration at half of the fitted maximal effect; on the % scale 0 is the no-effect control and ±100 the full control effect
Target sequence (Q9UBT6 whole entry, looked up): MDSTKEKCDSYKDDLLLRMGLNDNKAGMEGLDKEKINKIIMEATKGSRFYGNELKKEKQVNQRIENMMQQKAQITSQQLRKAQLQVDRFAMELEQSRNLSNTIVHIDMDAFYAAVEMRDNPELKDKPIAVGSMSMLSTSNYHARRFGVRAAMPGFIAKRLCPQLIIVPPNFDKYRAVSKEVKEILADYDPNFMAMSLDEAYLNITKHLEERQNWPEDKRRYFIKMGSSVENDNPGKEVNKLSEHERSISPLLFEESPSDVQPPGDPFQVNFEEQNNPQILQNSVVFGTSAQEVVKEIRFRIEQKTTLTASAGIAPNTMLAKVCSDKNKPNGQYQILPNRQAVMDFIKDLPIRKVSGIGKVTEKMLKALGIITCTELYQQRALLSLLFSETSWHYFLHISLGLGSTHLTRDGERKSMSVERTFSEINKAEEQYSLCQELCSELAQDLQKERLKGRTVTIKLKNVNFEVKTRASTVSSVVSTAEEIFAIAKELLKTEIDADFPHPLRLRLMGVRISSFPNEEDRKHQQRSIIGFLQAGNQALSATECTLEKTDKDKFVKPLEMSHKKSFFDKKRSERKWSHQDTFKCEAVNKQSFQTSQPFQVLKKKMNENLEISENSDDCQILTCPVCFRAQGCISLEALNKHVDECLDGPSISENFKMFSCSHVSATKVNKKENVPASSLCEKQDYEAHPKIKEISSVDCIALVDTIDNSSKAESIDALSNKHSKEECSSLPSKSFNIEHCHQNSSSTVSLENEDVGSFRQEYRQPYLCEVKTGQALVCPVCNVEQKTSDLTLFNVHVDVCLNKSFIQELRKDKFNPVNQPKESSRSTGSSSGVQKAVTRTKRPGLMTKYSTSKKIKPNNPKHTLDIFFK
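50 nM final substrate added after 15 min RT preincubation of 10 nM Pol kappa with compound; fluorescence read at 0 and 10 min.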
Pol eta inh: qHTS for Inhibitors of Polymerase Eta; DNA polymerase eta (Homo sapiens), Q9Y253; recombinant Pol eta, fluorescent DNA replication assay; Potency, µM (top dose mostly 114 µM), for the others: at the top dose activity change, negative = inhibition, hits mostly inhibitors; hit rate 1.2% among 390,000; AID 588591, 2011; further: potency means the concentration at half of the fitted maximal effect; on the % scale 0 is the no-effect control and ±100 the full control effect
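Fluorescent replication assay: 50 nM final substrate added after a 15 min room-temperature compound preincubation with 10 nM enzyme. Signal taken at 0 min and again at 10 min.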
PI5P4Ka inh: qHTS for Inhibitors of phosphatidylinositol 5-phosphate 4-kinase (PI5P4K). Phosphatidylinositol 5-phosphate 4-kinase type-2 alpha (Homo sapiens), P48426. PI5P4Kalpha enzyme, ADP-Glo luminescence, 60 min; active compounds read low. max response, %. hit rate 1.2% among 330,000; active means max response of -50% or lower; inconclusive means between -30% and -50%; inactive means -30% or higher; further: value at the top dose of about 77 µM; on the % scale 0 is the no-effect control and ±100 the full control effect
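Luminescence from ADP-Glo served as readout of PI5P4Kalpha activity in a qHTS format. Reaction: enzyme, substrate, compound, ATP at 5 microM final, 60 min at RT.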
* = called active by the depositor; ? = inconclusive; nt = not tested or not shown; ! = a repeat was not active; [ ] = dose if it differs, or a comment. Shown are actives, neighbours in structure and some others; about 2.8% of the full set was active somewhere. Unless noted, the call rests on the fitted dose curve; in most records, active means well fitted curve in the direction sought with a large enough effect; inconclusive means small, poorly fitted or top-dose-only effect, or another doubt; inactive means no such curve, though single readings can be large; an effect the other way counts as inactive or inconclusive.

SMILES	WRN helicase inh	POLI inh	POLB inh	Pol kappa inh	Pol eta inh	PI5P4Ka inh
O=C(O)CCC(=O)N1CCc2cc(S(=O)(=O)N3CCN(c4ccc(F)cc4)CC3)ccc21	2%	?	22µM*	-8%	-4%	0
CCCCCCCCCCCNC(=O)c1ccoc1C	50µM*	6%	4%	-18%	?	-19
O=C(Cn1cc(S(=O)(=O)N2CCCC2)c(S(=O)(=O)N2CCCC2)c1)Nc1ccc(F)cc1	nt	26%	-25%	-4%[60.1 µM]	-25%	nt
COc1cccc(CNC(=O)[C@@H]2CCCN2C(=O)[C@H]2CCCCN2C(=O)c2ccccc2C)c1	-8%	nt	nt	nt	nt	2
CN(C)CCCNc1nc2cc(-c3cnn(Cc4ccccc4)c3)sc2c(=O)n1C	-11%	nt	nt	nt	nt	4
Cc1nnc(N/N=C\c2ccc(-c3cccc(C(=O)O)c3)o2)n1N	-28%	2.5µM*	?	?	?	?
Cc1ccc(-c2csc(/C(C#N)=C(\O)CN3CCN(C(=O)c4ccco4)CC3)n2)cc1	?	?	-1%	-17%	22µM*	?
CC1CCCC(NC(=O)COC(=O)/C=C/c2ccco2)C1C (stereo unspecified)	-4%	71µM*	nt	-26%	-3%	-8
N=C1C=CC(=C(c2ccc(N)cc2)c2ccc(N)cc2)C=C1	-11%	-10%	nt	-4%	5%	-53*
CCOc1ccc(S(=O)(=O)N(CC(=O)N/N=C/c2ccc(-c3ccc([N+](=O)[O-])cc3)o2)c2ccccc2)cc1	-30%	?	7.1µM*	?	3.2µM*	-67*
CC1CC(=O)c2c(cc3c(-c4c(O)cc(O)c5c(O)c6c(cc45)OC(C)CC6=O)c(O)cc(O)c3c2O)O1 (stereo unspecified)	?	1.1µM*	18µM*	?	10µM*	-80*
O=C(O)c1cc(=O)n(Cc2ccccc2)c(=O)[nH]1	13%	96%	-25%	8%	-9%	?
COc1cc(OC)c(NC(=O)CCCn2nc(C)c3sc4ccccc4c3c2=O)cc1Cl	nt	?	16µM*	?	-18%	nt
COc1ccc(C(=O)COC(=O)c2ccccc2O)c(OC)c1	-24%	28µM*	nt	?	25µM*	-57*
Cc1ccc(Cl)cc1NC(=O)Cn1c(=O)n(C(C)C)c(=O)c2oc3ccccc3c21	nt	-4%	45%	-7%	-15%	nt
O=C1/C(=C/c2ccccn2)SC(=S)N1c1ccc(O)cc1	-5%	-20%	5%	-4%	-4%	-2
Cc1nnc(N/N=C\c2ccc(-c3ccccc3[N+](=O)[O-])o2)n1N	3%[11.6 µM]	4µM*	3%	-18%	-10%	-3
CN(C)c1cc(N2CCOCC2)nc(C#N)n1	nt	-6%	nt	-6%	nt	nt
COc1ccc2c(/C=C/c3cc[n+](C)cc3)c[nH]c2c1	-12%	177%	2%	-15%	-27%	11
O=C(Nc1ccc(N2CCN(c3ccc(O)cc3)CC2)cc1)Oc1ccccc1	-4%	5%	28%	-8%	-6%	nt
Cc1cccc(C(=O)Nc2cc(S(=O)(=O)N3CCOCC3)ccc2N2CCCCC2)c1	-5%	-10%	nt	-6%	-29%	3
O=c1c(Cc2ccc(F)cc2)c(O)ccn1CCCn1ccnc1	-2%	6%	17%	-3%	-10%	1
O=C(O)c1cccc2cc(-c3ccccc3)oc(=O)c12	-7%	24%	8%	-4%[60.1 µM]	-21%	2
Cc1cccc(C)c1NC(=O)C(c1ccc(-c2ccccc2)cc1)n1c(=O)c(-c2ccco2)nc2ccccc21 (stereo unspecified)	-20%	nt	nt	nt	nt	-99*
C=CCOc1c(/C=N\NC(N)=O)cccc1OC	6%	?	47%	-1%	-2%	2
SMILES	WRN helicase inh	POLI inh	POLB inh	Pol kappa inh	Pol eta inh	PI5P4Ka inh
CCOC(=O)c1[nH]c(C)c(C(=O)Nc2ccccc2F)c1C	-2%	-18%	-24%	-5%	25µM*	-4
CCO/C(C)=N/n1c2nc3ccccc3nc2c2c(=O)n(Cc3ccccc3Cl)c(C)nc21	58%	?	20%	-1%	-13%	7
CCn1c2c(c(=O)n3ncc(C(=O)N4CCN(c5ccc(C(C)=O)cc5)CC4)c13)CN(Cc1ccc(OC)cc1)CC2	nt	?	?	-3%[60.1 µM]	89µM*	nt
Cc1noc(C)c1NC(=O)N(C)C[C@H]1OCc2cnnn2CCCC(=O)N([C@@H](C)CO)C[C@H]1C	2%	nt	nt	nt	-13%	0
O=C(C[C@@H]1C=C[C@@H](NC(=O)C2CC2)[C@@H](CO)O1)NCc1ccccc1Cl	-2%	nt	nt	nt	nt	-3
O=C(NCc1ccccc1)c1ccc(NC(=O)c2nsc3ccccc23)cc1	nt	-3%	-11%	-10%[60.1 µM]	1%	nt
CN(C)c1ccc(/C=C2\C=Cc3ccccc32)cc1F	nt	-19%	nt	-23%	nt	nt
O=C1C2=C(C(=O)c3ccccc31)C1O[C@](c3ccsc3)(Cc3c1ccc1ccccc31)O2	nt	nt	3.2µM*	nt	nt	nt
COc1ccc(-c2ccc(/C=C3/C(=N)N4C=CSC4=NC3=O)o2)c([N+](=O)[O-])c1	?	?	35µM*	-19%	20µM*	-3
O=c1c(O)c(-c2ccc(O)cc2)oc2cc(O)cc(O)c12	-16%	79µM*	nt	-30%	25µM*	-73*
C#CCOCCOCCOCCNc1nc(N2CCN(C(=O)CCCCCCCCCCNC(=O)[C@H](CCCCN)n3cc(CCO)nn3)CC2)nc(N2CCN(C(=O)CCCCCCCCCCNC(=O)[C@H](CCCCN)n3cc(C[C@@H](C)CC)nn3)CC2)n1	50µM*	?	nt	-25%	79µM*	-62*
Cn1cnc([N+](=O)[O-])c1SCC(=O)NN	0%	79µM*	-21%	?	-2%	1
Cc1nnc(NC(=O)c2sc3ccccc3c2Cl)s1	-15%	2%	3%	-16%	6%	-15
N#Cc1c(C(F)(F)F)cc(-c2cccs2)nc1SCC(=O)Nc1ccc(Cl)cc1	nt	10%	23%	-11%	-15%	nt
Cc1ccc(NC2=C(Cl)C(=O)c3ccccc3C2=O)cc1	2%	27%	-4%[57.1 µM]	-12%	?	-6
CCN(C(=O)COC(=O)C(C)(C)Oc1ccc(Cl)cc1)c1c(N)n(Cc2ccccc2)c(=O)[nH]c1=O	?	14%	nt	-13%	-3%	0
CC(C)(C)c1ccc(/C=C2\Oc3cc(O)ccc3C2=O)cc1	-13%	-3%	0%	-16%	-3%	18
